High-throughput results as filed in PubChem.
ALDH1A1 block: blocks purified human ALDH1A1 activity | P00352 | Purified ALDH1A1, NADH fluorescence, propionaldehyde substrate | Potency, µM (top dose mostly 75.3 µM), usual class: inhibitors | hit rate 7.3% among 220,000 | AID 1030; active = well fitted inhibition curve with a large enough effect, not every such curve was filed as active; inconclusive = small, poorly fitted or top-dose-only effect, or another doubt; inactive = no such curve, though single readings can be large or run the other way
VP16 counter: inhibits Gal4-VP16 luciferase reporter, ROR gamma counter-screen; Potency, µM (titrated, usually from 53.6 µM), usual class: inhibitors; Drosophila S2 Gal4-VP16 UAS-luciferase, luminescence, 20 h; hit rate 3.5% among 310,000;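 also: Gal4-VP16 expression switched on by copper sulfate through the metallothionein promoter; nearly all actives have a fitted effect of over 50% in size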
Sfp PPTase inh: Sfp phosphopantetheinyl transferase inhibition | Biochemical Sfp PPTase activity, qHTS | Potency, µM, usual class: inhibitors | hit rate 3.5% among 310,000;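 also: the enzyme is Sfp with the accession as filed and its product quenches rhodamine fluorescence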
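After 15 min at room temperature with compound, 15 nM Sfp received 5 uM rhodamine-CoA plus 12.5 uM BHQ-2-ybbR (50 mM Hepes pH 7.6, 10 mM MgCl2). Rate came from the fluorescence difference over 30 min, ex 525/em 598 nm.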
RORgamma inh: ROR gamma (mouse) transcription inhibition | P51450 | Drosophila S2 Gal4-RORgamma UAS-luciferase reporter, 20 h | Potency, µM (highest dose often 53.6 µM), usual class: inhibitors | hit rate 5.4% among 310,000 | AID 2551; also: nearly all actives have a fitted effect of over 60% in size
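Using a luciferase readout, inhibitors were identified by reduced reporter activity in Drosophila cells coexpressing a copper-inducible Gal4–ROR gamma fusion and UAS-driven Photinus luciferase, incubated 20 hr after 700 uM copper sulfate.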
PLK1 PBD block: inhibitors of human PLK1 polo-box domain binding. P53350. Plk1 PBD binding of FITC phosphopeptide, fluorescence polarization. Potency, µM, actives largely listed as inhibitors. hit rate 2.8% among 360,000. AID 720504; also: series mostly up to about 57 µM; nearly all actives have a fitted effect of over 65% in size
Target sequence (P53350 whole entry, looked up, the tested form may be a part): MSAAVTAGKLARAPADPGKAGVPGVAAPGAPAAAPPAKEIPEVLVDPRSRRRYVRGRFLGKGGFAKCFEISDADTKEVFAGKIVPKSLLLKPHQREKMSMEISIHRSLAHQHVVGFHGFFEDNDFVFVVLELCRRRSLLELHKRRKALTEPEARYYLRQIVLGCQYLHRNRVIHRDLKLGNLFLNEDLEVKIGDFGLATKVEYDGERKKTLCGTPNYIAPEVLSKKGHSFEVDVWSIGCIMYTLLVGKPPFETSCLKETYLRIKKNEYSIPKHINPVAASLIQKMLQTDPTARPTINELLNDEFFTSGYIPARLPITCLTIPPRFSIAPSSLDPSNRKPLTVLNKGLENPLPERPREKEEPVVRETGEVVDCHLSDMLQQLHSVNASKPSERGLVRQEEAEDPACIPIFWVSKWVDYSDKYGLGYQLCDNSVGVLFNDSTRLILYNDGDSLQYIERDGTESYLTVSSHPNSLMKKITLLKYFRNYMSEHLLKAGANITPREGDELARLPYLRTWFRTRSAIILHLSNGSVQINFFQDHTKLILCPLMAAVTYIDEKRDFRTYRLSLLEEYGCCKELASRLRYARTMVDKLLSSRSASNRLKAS
Numbers stand for hits; 0 = inactive; ? = inconclusive; - = not tested or not shown; [ ] = dose if it differs, or a comment. The list is not random: actives were taken first. Their share in the collection is about 12%. Unless noted, calls follow the shape of the dose curve; as a rule, active = well fitted curve in the direction sought with a large enough effect; inconclusive = small, poorly fitted or top-dose-only effect, or another doubt; inactive = no such curve, though single readings can be large; an effect the other way counts as inactive or inconclusive.

SMILES | ALDH1A1 block | VP16 counter | Sfp PPTase inh | RORgamma inh | PLK1 PBD block
C=CCN(CC=C)Cc1nc(N)nc(Nc2ccccc2C)n1 | 0 | 0 | 0 | 13µM | 0
CC(=O)Nc1ccc(Nc2cc(C)nc3c(-c4ccccc4)cnn23)cc1 | ? | 7.94µM | 0 | 12.6µM | 0
COc1cc2c(cc1NC(=S)NC(=O)/C=C/c1ccc(OC)c(OC)c1)oc1ccccc12 | ? | 0 | 0 | 0 | 0
COc1ccccc1/C=C/C(=O)NNC(=O)c1cccs1 | 0 | 0 | 0 | 0 | 0
CCOC(=O)c1c(NC(=S)NC(C)=O)sc(C)c1C | 0 | 11µM | 0 | 7.9µM | ?
O=C1N=C(N2CCCCC2)SC1=C1CCCC1 | ? | 0 | 0 | 0 | 0
N#Cc1cccc(C(=O)C(=O)N2CCN(c3ccccc3)CC2)c1 | - | - | - | - | 0
CCCCOc1ccc(NC(=S)Nc2cc(C)nc(SCCCC)n2)cc1 | 0 | 1µM | 0 | 1.41µM | 0
CCOC(=O)[C@@]12C[C@@H]1/C(=N/O)c1ccccc1O2 | 0 | 0 | 0 | 0 | -
Nc1nc(-c2ccco2)c(-c2ccco2)s1 | ? | 0 | 15.8µM | 0 | 0
c1ccc(OCCSc2nnc3sc4ccccc4n23)cc1 | 0 | 11µM | 0 | 11µM | 0
Cc1cc(C)nc(SCC(=O)NN)n1 | 10µM | 0 | 0 | 8.91µM | 0
CC(C)(C)c1ccc(CNc2cc(N3CCOCC3)ccc2[N+](=O)[O-])cc1 | 1.58µM | 0 | 0 | 0 | 0
Cc1cc2occ(CC(=O)NC3=NCCS3)c2cc1C(C)C | 0 | 12.6µM | 0 | 0 | 0
O=C1N(Cc2cccc(Cl)c2)C[C@@H]2C[C@@H](c3cccn3-c3cccnc3)N3CCC[C@@]123 | 7.1µM | 0 | 0 | 0 | 0
COc1ccc(-c2cc(C(=O)Nc3ccc(C)c(N)c3)c3ccccc3n2)cc1 | - | 0 | 0 | ? | 0
C[C@@H]1CN([C@H](C)CO)C(=O)c2cc(C#CC3CCCCC3)cnc2O[C@H]1CN(C)Cc1cccnc1 | - | - | - | - | 0
CC(C)CCNC(=O)[C@@H](Cc1ccccc1)NC(=O)CC[C@H]1O[C@@H](n2ccc(=O)[nH]c2=O)[C@H](O)[C@@H]1O | - | - | - | - | 0
O=C(Nc1ccc(F)cc1)c1nc(S(=O)(=O)Cc2ccccc2)ncc1Cl | - | 7.9µM | ? | 0 | 17µM
O=C(N/N=C\c1ccc[nH]1)c1cncc(Br)c1 | - | 5.62µM | 0 | 2.82µM | 0
CCOC(=O)c1c(S(=O)(=O)Nc2ccc(C)cn2)c(C)n(C)c1C | - | 0 | 0 | 0 | 21.2µM
Cc1ccc(C(O)(C(=O)NNc2ccc3ccccc3n2)c2ccc(C)cc2)cc1 | 0 | 8.9µM | 0 | 10µM | 0
O=C(c1ccccc1)c1ccc(C(=O)N2CCN(c3ccccc3O)CC2)cc1 | - | - | - | - | 0
Cc1cccc2cc(CN(Cc3ccc(F)cc3)C(=O)N3CCOCC3)c3nnnn3c12 | 0 | 0 | 0 | 0 | 24µM
CCOc1ccccc1N1CCN(Cc2cccc(OC)c2O)CC1 | 0 | 0 | 0 | 0 | 0
SMILES | ALDH1A1 block | VP16 counter | Sfp PPTase inh | RORgamma inh | PLK1 PBD block
CCCCCCCCC(=O)NNC(=O)c1c(O)c2ccccc2n(CC)c1=O | 0 | 0 | 0 | 0 | 0
c1ccc(N/N=C2\CCCc3ccccc32)nc1 | 0 | ? | 0 | 13µM | 0
Cc1cc(OCc2cc(C(=O)N3CCN(C)C(=O)[C@@H]3C)no2)cc(C)c1Cl | - | 14µM | 0 | 0 | 0
N/C(=N\OS(=O)(=O)c1ccc2ccccc2c1)c1ccncc1 | 0 | 0 | 0 | 0 | 0
S=C(NCCc1ccccc1)Nc1ccc(Cl)cc1Cl | ? | 15.8µM | 0 | 3.98µM | 0
NNc1ccccc1C(F)(F)F | 18µM | ? | 0 | 0 | 0
COc1cc(NC(=O)c2ccc(COCC(F)(F)F)cc2)cc(OC)c1OC | 0 | 0 | 0 | 0 | 4.74µM
O=C(CC(C(=O)O)P(=O)(c1ccccc1)c1ccccc1)c1ccc(Br)cc1 (configuration not stated) | - | 0 | 0 | 0 | 0
CC(C)OC(=O)CSc1ncnc2c1cnn2Cc1ccccc1 | ? | 0 | 0 | 0[10 µM] | 0
CCCS(=O)(=O)NC(=O)C1(C)CCN(C(=O)COc2ccc(Cl)cc2Cl)C1 (configuration not stated) | - | - | - | - | 0
Brc1ccc(-c2nn3c(-c4ccncc4)nnc3s2)o1 | ? | 0 | 0 | 0 | -
CN(NS(=O)(=O)c1ccc(F)cc1)c1ncc(C(F)(F)F)cc1Cl | 0 | 6.31µM | 0 | 3.16µM | 0
O=C1OC(c2ccccc2)=N/C1=C\C=C\c1ccco1 | ? | 0 | 40µM | 0 | 0
O=c1cc(-c2ccc(O)c(O)c2)oc2cc(OC3OC(CO)C(O)C(O)C3O)cc(O)c12 (configuration not stated) | ? | 0 | 0 | 0 | -
CC(NC(=S)Nc1cccc(C(F)(F)F)c1)C(C)(C)C (configuration not stated) | 0 | 10µM | 0 | 3.16µM | 0
CCN(C(=O)COC(=O)/C=C/c1cccc([N+](=O)[O-])c1)c1ccccc1 | 14.1µM | 0 | 0 | 0 | 0
O=C(COC(=O)Cc1ccc(-c2ccccc2)cc1)NCc1ccccc1 | 0 | 0 | 0 | 0 | 27µM
CCN(CC)CCC12CC(C)OC1=Nc1ccccc1NC2=O (configuration not stated) | - | - | - | - | 0
Cc1ccc2nc(N/N=C/c3ccco3)cc(C)c2c1 | 0 | ? | 0 | 6.3µM | 0
CCO[C@@H]1OC(C(=O)NCc2ccccc2)=C[C@H](c2ccc3c(c2)OCO3)[C@H]1CCCO | 14µM | 0 | 0 | 0 | 0
CCN(C(=O)Cn1cnc2c1c(=O)n(C)c(=O)n2C)C1CCS(=O)(=O)C1 (configuration not stated) | - | - | - | - | 0
CCOC(=O)C1=C(O)/C(=C/c2ccc(CNC(=O)C(=O)Nc3ccc(C)cc3)o2)N=C1C | 0 | 0 | 39.8µM | 0 | 0
CCOC(=O)C[C@@H]1OC[C@H](CO)N1S(=O)(=O)c1ccc(C)cc1 | - | - | - | - | 0
C/C(=N\N=C1\NC(=O)C(CC(=O)NCc2ccccc2)S1)C(C)C (configuration not stated) | 0 | 0 | 0 | 0 | 0
COc1ccccc1-c1noc2c1C(=O)N(Cc1cn(-c3ccccc3OC)nn1)CC2 | - | - | - | - | 0
COC(=O)c1ccc(COC(=O)c2ccc(-n3cnnn3)cc2)o1 | 20µM | 0 | ? | 0 | 0
COc1ccc(C2CC(=O)C(CS(=O)(=O)c3ccccc3)C(=O)C2)cc1 (configuration not stated) | 7.94µM | 0 | 0 | 0 | ?
COc1ccc(CN2CC(C(=O)NCCC(C)C)CC2=O)cc1 (configuration not stated) | 0 | 0[10 µM] | 0 | 0 | 0
CC(C)c1ccc(CNc2cc(N3CCCC3)ccc2[N+](=O)[O-])cc1 | 0 | 0 | 0 | ? | 0
Cc1sc2ncnc(Nc3ccccc3)c2c1C | 0 | 0 | 0 | 0 | 26.7µM
